Assay results from the supplement of paper PMC9262897, “Low-cost anti-mycobacterial drug discovery using engineered E. coli” (Nature Communications, 2022).
Counter-ions that a name gives are not always drawn. ± gives the standard deviation of the averaged measurements.

The compounds below were run on E. coli TESEC Alr+ wild-type control (assay: growth (OD600 after 10 h); higher = more growth (less inhibition)). Details: compound 0.1 mM; raw OD600 reference: median of DMSO wells 0.49, cell-free background 0.052.
Procedure: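 TESEC Mtb Alr E. coli (ΔaraC ΔtolC ΔentC Δalr ΔdadX, arabinose-inducible Mtb Alr) or the Alr+ wild-type control strain, grown in defined M9-fructose medium without D-alanine in 96-well plates with Prestwick library compounds at 0.1 mM and 1% DMSO. Low Alr induction is 0.1 µM arabinose and high induction is 10 mM arabinose.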

Row | Compound | growth
1 | C[C@]12CC[C@H](O)C[C@@H]1CC[C@@H]1[C@@H]2CC[C@]2(C)C(=O)CC[C@@H]12 [Epiandrosterone] | 0.252 ± 0.013
2 | CC[N+]1(C)CCCC(OC(=O)C(O)(c2ccccc2)c2ccccc2)C1 (stereo not given) [Pipenzolate bromide] | 0.424 ± 0.016
3 | COc1ccc(CCN2CCC(Nc3nc4ccccc4n3Cc3ccc(F)cc3)CC2)cc1 [Astemizole] | 0.0478 ± 0.00075
4 | C[C@]12CC[C@H]3[C@@H](CCC4=CC(=O)CC[C@@H]43)[C@@H]1CC[C@@H]2O [Nandrolone] | 0.423 ± 0.015
5 | NCC1(CC(=O)O)CCCCC1 [Gabapentin] | 0.565 ± 0.076
6 | O[C@@H]1CCCC[C@H]1N1CCC(c2ccccc2)CC1 [L(-)-vesamicol hydrochloride] | 0.521 ± 0.091
7 | CC[C@@]1([C@@H]2O[C@@H]([C@H]3O[C@@](O)(CO)[C@H](C)C[C@@H]3C)C[C@@H]2C)CC[C@H]([C@]2(C)CC[C@]3(C[C@H](O)[C@@H](C)[C@@H]([C@@H](C)[C@@H](OC)[C@H](C)C(=O)O)O3)O2)O1 [Monensin sodium salt] | 0.408 ± 0.05
8 | C#C[C@]1(O)CC[C@H]2[C@@H]3CCC4=CC(=O)CCC4=C3C=C[C@@]21CC [Gestrinone] | 0.287 ± 0.011
9 | CCN(C)C(=O)Oc1cccc([C@H](C)N(C)C)c1 [Rivastigmine] | 0.504 ± 0.066
10 | C[C@]12CC[C@H](O)C[C@H]1CC[C@@H]1[C@@H]2CC[C@]2(C)[C@@H](C3=CC(=O)OC3)CC[C@]12O [Digitoxigenin] | 0.439 ± 0.016
11 | NCCCNCCSP(=O)(O)O [Amifostine] | 0.627 ± 0.013
12 | C=C1C[C@@H]2[C@H](CC[C@]3(C)C(=O)CC[C@@H]23)[C@@]2(C)C=CC(=O)C=C12 [Exemestane] | 0.322 ± 0.0079
13 | CC(C)[N+](C)(CCC(C(N)=O)(c1ccccc1)c1ccccc1)C(C)C [Isopropamide iodide] | 0.516 ± 0.045
14 | CC(Cc1ccc(O)cc1)NCC(O)c1cc(O)cc(O)c1 (stereo not given) [Fenoterol hydrobromide] | 0.575 ± 0.046
15 | O=C(NCNC(=O)NC1C(=O)NC(=O)N1CO)NC1C(=O)NC(=O)N1CO (stereo not given) [Imidurea] | 0.545 ± 0.022
16 | C[N+]12CCC(CC1)C(OC(=O)C(O)(c1ccccc1)c1ccccc1)C2 (stereo not given) [Clidinium bromide] | 0.611 ± 0.031
17 | CC(=O)OCC1=C(C(=O)O)N2C(=O)[C@@H](N)[C@H]2SC1 [Cephalosporanic acid, 7-amino] | 0.649 ± 0.029
18 | CNC(C)(C)Cc1ccccc1 [Mephentermine hemisulfate] | 0.48 ± 0.047
19 | c1ccc2c(c1)Nc1ccccc1S2 [Phenothiazine] | 0.457 ± 0.0082
20 | N[C@@H]1C[C@H]1c1ccccc1 [Tranylcypromine hydrochloride] | 0.529 ± 0.055

Row | Compound | growth
21 | COc1cccc(C2(O)CCCCC2CN(C)C)c1 (stereo not given) [Tramadol hydrochloride] | 0.476 ± 0.013
22 | CCCCCC[C@H]1C(=O)O[C@H](C)[C@H](NC(=O)c2cccc(NC=O)c2O)C(=O)O[C@@H](C)[C@@H]1OC(=O)CC(C)C [Antimycin A] | 0.428 ± 0.022
23 | CN1C[C@H](C(=O)N[C@]2(C)O[C@@]3(O)[C@@H]4CCCN4C(=O)[C@H](Cc4ccccc4)N3C2=O)C[C@@H]2c3cccc4[nH]cc(c34)C[C@H]21 [Dihydroergotamine tartrate] | 0.1077 ± 0.001
24 | C[N+]1(C)CCCC(OC(=O)C(O)(c2ccccc2)c2ccccc2)C1 (stereo not given) [Mepenzolate bromide] | 0.435 ± 0.012
25 | CC(=O)OC1CN2CCC1CC2 (stereo not given) [Aceclidine Hydrochloride] | 0.459 ± 0.015
26 | C[N+](C)(C)CCCCCCCCCC[N+](C)(C)C [Decamethonium bromide] | 0.417 ± 0.017
27 | CN1C[C@H](CNC(=O)OCc2ccccc2)C[C@@H]2c3cccc4c3c(cn4C)C[C@H]21 [Metergoline] | 0.04927 ± 5.8e-05
28 | CC(=O)NC1CCSC1=O (racemic) [N-Acetyl-DL-homocysteine Thiolactone] | 0.406 ± 0.015
29 | CN(C)[C@@H]1C(=O)C(C(N)=O)=C(O)[C@@]2(O)C(=O)C3=C(O)c4c(O)cccc4[C@@](C)(O)[C@H]3C[C@@H]12 [Tetracycline hydrochloride] | 0.0518 ± 0.0007
30 | O=C1CC[C@@]2(O)[C@H]3Cc4ccc(O)c5c4[C@@]2(CCN3CC2CC2)[C@H]1O5 [Naltrexone hydrochloride dihydrate] | 0.496 ± 0.022
31 | O=[N+]([O-])O[C@@H]1CO[C@H]2[C@@H]1OC[C@@H]2O [Isosorbide mononitrate] | 0.548 ± 0.053
32 | CC(O)(CS(=O)(=O)c1ccc(F)cc1)C(=O)Nc1ccc(C#N)c(C(F)(F)F)c1 (stereo not given) [Bicalutamide] | 0.3777 ± 0.0027
33 | NCCc1c[nH]c2ccc(O)cc12 [Serotonin hydrochloride] | 0.475 ± 0.0089
34 | CN1CCC2(C)c3cc(O)ccc3N(C)C12 (single isomer, unassigned; (-)) [(-)-Eseroline fumarate salt] | 0.577 ± 0.095
35 | CCC1(c2cccc(O)c2)CCCCN(C)C1 (stereo not given) [Meptazinol hydrochloride] | 0.643 ± 0.03
36 | c1ccc2c(c1)OCC(C1=NCCN1)O2 (stereo not given) [Idazoxan hydrochloride] | 0.598 ± 0.015
37 | Clc1ccc(C(OCCN2CCCCC2)c2ccccc2)cc1 (stereo not given) [Cloperastine hydrochloride] | 0.413 ± 0.033
38 | C[C@]12CC[C@@H](O)C[C@H]1CC[C@@H]1[C@@H]2CC[C@]2(C)C(=O)CC[C@@H]12 [3-alpha-Hydroxy-5-beta-androstan-17-one] | 0.262 ± 0.011
39 | CN(C)[C@@H]1C(=O)C(C(N)=O)=C(O)[C@@]2(O)C(=O)C3=C(O)c4c(O)cccc4[C@@](C)(O)[C@H]3[C@H](O)[C@@H]12 [Oxytetracycline dihydrate] | 0.0551 ± 0.00064
40 | C(#CCN1CCCC1)CN1CCCC1 [Tremorine dihydrochloride] | 0.696 ± 0.067
